Test results as given in PubChem BioAssay AID932 (The Scripps Research Institute Molecular Screening Center, 2007).
About 5,100 (2.5%) of roughly 200,000 compounds were called active.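 Rule for the calls: active = activation above the screen-wide mean activation plus 3 SD (cut at about 130% in these data); inactive = the rest.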 Only a selection was taken, and actives are over-represented in it overall.

Experiment: STAT1 signaling activators, primary screen, cell-based, HTS, luciferase reporter (AID 932);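 note: raw ratio to IFN-gamma control signal so 100% means no change and 0% no light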
Settings: NIH 3T3 STAT1-luciferase reporter, IFN-gamma, luminescence; at 5.5 µM; active compounds read high; 100% = IFN-gamma alone, no compound

Activation (% of control), inactive:
O=C(c1ccc(Cl)cc1)c1cnc(Nc2ccccc2)s1 119%
Cc1ccc(OCC(=O)NC(C)c2ccccc2)c([N+](=O)[O-])n1 (stereo not given) 117%
CC(Nc1nc(N2CCN(CCO)CC2)nc2ccccc12)c1ccccc1 (stereo not given) 106%
Cc1ccccc1OCC(O)CN1CCN(c2ccccn2)CC1 (stereo not given) 104%
C/C(=N/NC(=O)c1ccc(Br)o1)c1ccc(C)o1 112%
Cc1cc(NC(=O)CSc2nnc(Nc3ccccc3F)s2)no1 102%
O=C(Nc1cccc(C(F)(F)F)c1)c1ccc(N2CCNCC2)c([N+](=O)[O-])c1 90.2%
COc1cccc(C(=O)Nc2cccnc2)c1OC 96.6%
O=C(Nc1ccncc1)c1c(F)cccc1F 105%
CCNC(=O)N1c2ccccc2Sc2ccccc21 98%
CCCC/C(C)=N/NC(=O)NC1CCCCC1 102%
COc1ccc(-n2nc(C(=O)NCC(=O)Nc3cccc(C)n3)c3ccccc3c2=O)cc1 99.9%
CC1CN(S(=O)(=O)c2ccc(C(=O)NN3CCN(C)CC3)cc2)CC(C)O1 (stereo not given) 100%
Cc1ccnc(N2CCCC(C(=O)Nc3cc(F)ccc3C)C2)n1 (stereo not given) 104%
CN1CCCC(OC(=O)COc2ccc(Br)cc2)C1 (stereo not given) 101%
CC(C)C(c1nnnn1C(C)(C)C)N1CCN(Cc2cccnc2)CC1 (stereo not given) 98.8%
O=C(CC1C(=O)NCCN1Cc1ccc(-c2ccccc2)cc1)NCC1CCOCC1 (stereo not given) 102%
CN(CCC1CCOCC1)Cc1cn[nH]c1-c1ccc(-c2ccccc2)cc1 115%
CCOc1cc(/C=C(/C#N)c2ccc(Cl)cc2)cc(Cl)c1OCC(=O)O 56.1%
c1ccc(-c2[nH]ncc2-c2nc3ccccc3[nH]2)cc1 89.6%
COC(=O)c1sccc1NC(=O)c1csc2c1CCCC2 106%
O=C(NCc1ccc2c(c1)OCO2)c1ccc(Cl)s1 99.1%
O=c1c(Cl)c(NC2CC2)cnn1-c1ccccc1 108%
CCn1c(/C=C/Nc2ccccc2)[n+](CC)c2ccc(C(=O)OCC(F)(F)F)cc21 88.3%
Cc1ccc(NC(=S)N(CCCN2CCCC2)Cc2cccn2Cc2ccc(Cl)cc2)cc1 85.3%
COc1cc([C@H](Cc2ccccc2)NC(C)=O)oc(=O)c1 96.8%
Brc1cccc(-c2nnc3n2CCC3)c1 101%
O=C(Nc1nc2ccc(S(=O)(=O)N3CCCC3)cc2s1)C1CCCO1 (stereo not given) 95.5%
C#CCOCCOCCOCCNc1nc(N2CCN(C(=O)[C@H](Cc3ccc(O)cc3)n3cc(C(N)CC(C)C)nn3)CC2)nc(N2CCN(C(=O)[C@H](CCC(=O)O)n3cc(C(N)[C@H](C)CC)nn3)CC2)n1 (stereo not given in full) 99.5%
O=C(C(=O)N1CCc2ccccc2C1)c1c[nH]c2ccccc12 105%
Cc1cc(=O)[nH]c(N/N=C/c2c(C)nn(-c3ccccc3Cl)c2Cl)n1 100%
CC(C)(C)c1ccc(/C=C/C(=O)NC2CCS(=O)(=O)C2)cc1 (stereo not given) 104%
CCOC(=O)C(C)n1cnc2sc(C)c(C)c2c1=O (stereo not given) 105%
CCOC(=O)c1sc(NC(=O)c2ccncc2)nc1C 109%
COc1ccc(C2=NN(c3nc4ccccc4s3)C(=O)C2)cc1 101%
COc1cccc(C(=O)Nc2ccc(NC(=O)c3ccco3)cn2)c1 108%
Cn1c(=O)c2c(ncn2CCc2ccccc2)n(C)c1=O 101%
Cc1cccc(N=C2NN=C(c3c[nH]c4ccccc34)CS2)c1 106%
COc1cc(C(=O)N[C@@H](C)C(=O)NCc2ccco2)cc(OC)c1OC 102%
CCOC(=O)c1cc(-c2ccc(F)cc2)n(CC(=O)NCc2ccccn2)c1C 96.2%
N/C(=N\OC(=O)c1ccc([N+](=O)[O-])cc1)c1ccccn1 81.4%
CC(C)OC(=O)CN1CCN(c2ccc(Cl)cc2)CC1 92.2%
CC(C)(C)C1CCc2c(sc3nc(SCC(N)=O)nc(N)c23)C1 (stereo not given) 123%
C/C=C/c1ccc(OCCCCN2CCC(C)CC2)c(OC)c1 98.3%
CN1C=CC=C/C1=C1\SC(=S)N(Cc2ccccc2)C1=O 104%
COc1cc(OC)cc(-c2nc(=S)n3ccsc3n2)c1 108%
C=CCSc1nc2ccccc2[nH]1 109%
Cc1ccc(-c2cn3cc(C)ccc3n2)cc1 12.9%
O=C(Nc1nnc(CCc2ccccc2)s1)C1CCCO1 (stereo not given) 109%
COc1ccc(/C=N/S(=O)(=O)c2ccccc2)cc1OC 107%
CN(C)CCCN1C(=O)CSC1c1ccc([N+](=O)[O-])cc1 (stereo not given) 95%
CCOC(=O)c1oc2c(CN3CCN(CCO)CC3)c(O)c(CC)cc2c(=O)c1-c1nc2ccccc2s1 104%

Activation (% of control), active:
O=C(Nc1ccccc1Cl)c1ccc2nsnc2c1 133%
Cc1ccc(-c2cn3cc([N+](=O)[O-])ccc3n2)cc1 133%
COc1ccc(C2Nc3ccccc3C(=O)N2c2ccc(Cl)cc2)cc1Cn1cc([N+](=O)[O-])cn1 (stereo not given) 181%
COc1ccc(-n2ncc3c(N4CCc5ccccc54)ncnc32)cc1 137%
COc1ccc(-c2noc(-c3ccc(C)cc3)n2)cc1 133%
Cc1nc(-c2ccccc2)sc1C(=O)/C=C/N(C)C 147%
COc1cc(/C=C2/C(=O)ON=C2C)ccc1OCc1ccccc1F 129%
Brc1ccc(-c2nnc(-c3ccccc3)o2)o1 138%
Cc1c(C(=O)Nc2ccccc2)sc2nc3n(c(=O)c12)CCCCC3 130%
N/C(=N\OC(=O)Cc1ccc([N+](=O)[O-])cc1)c1ccccn1 139%
OCCCN1c2ccccc2Nc2nnc(-c3ccccc3)cc21 156%
O=C(NC1CC1)c1ccc(-c2ccccc2)cc1 131%
CC1CN/C(=C\C(=O)c2ccc(Br)cc2)C(=O)N1 (stereo not given) 172%
